Bioassay records as filed in PubChem BioAssay.
The list is not random: actives were taken first. Their share in the collection is about 3.6%.
Rango dissoc inh: inhibition of RanGTP-driven Rango-importin beta dissociation. Potency, µM (top dose mostly 46.1 µM), without a hit: at the top dose activity change, negative = inhibition. Biochemical FRET Rango-importin beta, RanGTP-induced dissociation. 340,000 compounds, 0.071% hits; calls by dose curve; further: potency means the concentration at half of the fitted maximal effect; % of control where 0% means no effect; nearly all actives have a fitted effect of over 45% in size
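Rango FRET biosensor (snurportin-1 IBB flanked by N-terminal EYFP and C-terminal CFP10) at 0.1 uM, with 0.25 uM importin beta in PBS, 1mM DTT, 0.02% Tween-20, 0.1% BSA. 0.6 uM Ran, 2mM GTP and 0.2 uM RCC1 were then added for 45 min at room temperature. Inhibition read as loss of FRET rise.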
GCN5L2 inh: blocks human GCN5L2 histone acetyltransferase | GCN5L2 HAT assay, ThioGlo1 CoA-SH fluorescence | Potency, µM (doses to about 58.9 µM), for the others: at the highest dose activity change, negative = inhibition, hits mostly inhibitors | 390,000 compounds, 0.21% hits; further: potency means the concentration at half of the fitted maximal effect; on the % scale 0 is the no-effect control and ±100 the full control effect
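ThioGlo1-coupled HAT assay: 20nM GCN5L2, 70uM acetyl-CoA, 75uM H3(1-25) peptide, pH 7.5. Fluorescence read at 340/540nm at start and after 20 min at room temperature.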
PLK1 PBD inh: blocks phosphopeptide binding to human PLK1 polo-box domain; Plk1 PBD binding of FITC phosphopeptide, fluorescence polarization; Potency, µM, for the others: max response, negative = inhibition, most hits filed as inhibitors; 360,000 compounds, 2.8% hits; AID 720504; further: potency means the concentration at half of the fitted maximal effect; series mostly up to about 57 µM; on the % scale 0 is the no-effect control and ±100 the full control effect; nearly all actives have a fitted effect of over 65% in size
VDR inhibitor: vitamin D3 receptor (human) inhibition; P11473; VDR-SRC2-3 peptide fluorescence polarization, 2 h; Potency, µM, for inactives: max response, negative = inhibition, most hits filed as inhibitors; 400,000 compounds, 0.93% hits; further: potency means the concentration at half of the fitted maximal effect; on the % scale 0 is the no-effect control and ±100 the full control effect
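VDR–SRC2-3 interaction, FP format. Cmpds 23 nl via pintool, brief spin, 2 h ambient incubation.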
PI5P4K alpha inh: blocks human PI5P4K alpha kinase activity; max response, %; 330,000 compounds, 1.2% hits; PI5P4Kalpha enzyme, ADP-Glo luminescence, 60 min; active compounds read low; AID 652105; active means max response of -50% or lower; inconclusive means between -30% and -50%; inactive means -30% or higher; further: value at the top dose of about 77 µM; on the % scale 0 is the no-effect control and ±100 the full control effect
Target sequence (P48426 whole entry, looked up): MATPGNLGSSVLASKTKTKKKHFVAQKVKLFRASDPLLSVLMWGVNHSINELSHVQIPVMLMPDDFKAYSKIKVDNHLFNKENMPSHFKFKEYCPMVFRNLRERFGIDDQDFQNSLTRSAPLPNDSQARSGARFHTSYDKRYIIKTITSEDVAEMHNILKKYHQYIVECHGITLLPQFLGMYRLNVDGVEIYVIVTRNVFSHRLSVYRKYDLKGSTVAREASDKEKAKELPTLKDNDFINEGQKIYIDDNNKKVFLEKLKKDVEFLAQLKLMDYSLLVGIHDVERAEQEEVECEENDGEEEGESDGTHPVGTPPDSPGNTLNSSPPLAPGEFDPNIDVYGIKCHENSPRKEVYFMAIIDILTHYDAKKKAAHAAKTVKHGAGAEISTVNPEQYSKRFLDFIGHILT
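Compounds were pin-transferred onto PI5P4Kalpha and substrate in HEPES pH 7.4 buffer with EGTA, CHAPS and 5% DMSO. ATP (5 microM final) started the reaction, which ran 60 minutes at room temperature before ADP-Glo detection.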
Rango complex inh: prevents formation of the Rango-importin beta complex. Q14974. Rango CFP/YFP FRET sensor + importin beta, 45 min. Potency, µM (series often up to 92.2 µM), inactives show at the top dose inhibition of complex formation. 340,000 compounds, 0.031% hits. AID 540263; calls by dose curve;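 further: potency means the concentration at half of the fitted maximal effect; 0% = DMSO wells and 100% = buffer wells lacking importin beta; nearly all actives have a fitted effect of over 15% in size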
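FRET biosensor (snurportin 1 IBB flanked by EYFP and cerulean), 50 nM, with compound 5 min, then 0.125 microM importin beta in PBS, 1 mM DTT, 0.02% Tween-20, 0.1% BSA. CFP/YFP ratio read after 45 min at room temperature; pre-read flags interference.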
* hit, by the source's call; ? = inconclusive; . = not tested or not shown; [ ] = dose if it differs, or a comment. Unless noted, the call rests on the fitted dose curve; in most records, active means well fitted curve in the direction sought with a large enough effect; inconclusive means small, poorly fitted or top-dose-only effect, or another doubt; inactive means no such curve, though single readings can be large; an effect the other way counts as inactive or inconclusive.

SMILES	Rango dissoc inh	GCN5L2 inh	PLK1 PBD inh	VDR inhibitor	PI5P4K alpha inh	Rango complex inh
CC1(C)SCC(C(=O)O)NC1=O (stereo unspecified)	3%	-10%	21µM*	-10%	-12	0%
CCOc1ccc(N(C(C)C(=O)N2CCCC2)S(C)(=O)=O)cc1 (stereo unspecified)	-2%	-1%	19µM*	?	-8	-6%
Nc1nnc(CC(=O)N/N=C/c2ccc(-c3ccc(Cl)cc3Cl)o2)s1	-6%	7%	-15%	-1%	-4	-3%
COc1ccc(C(=O)CSc2nnc(-c3ccco3)n2C)cc1	-18%	0%	-12%	-13%	.	-1%
Cc1cc(/C=C(\C#N)C(=O)O)c(C)n1-c1ccc(Br)cc1	0%	1%	34µM*	-8%	-18	-2%
O=C(c1cc(-c2ccco2)nc2ccccc12)N1CCN(Cc2ccccc2)CC1	23%	-18%	-27%	-10%	-26	-4%
COc1ccc(-n2sc3ccccc3c2=O)cc1	.	.	2.7µM*	.	-89*	.
CCOc1ccc(CCNS(=O)(=O)c2cnc[nH]2)cc1OCC	30%	-1%	27µM*	10%	2	5%
Cc1ccc(NC(=O)C2CCN(C(=O)c3cnn(-c4ccccc4)c3-n3cccc3)CC2)cc1	.	-6%	.	11%	.	.
CCCCc1c(-c2ccccc2)ncn1CCc1ccccc1OC	.	.	3%	.	2	.
CCOC(=O)c1cc(-c2ccccc2)sc1NC(=O)C(C)C	2%	-8%	30µM*	?	0	7%
COc1ccc2c(c1)CCc1c(C(=O)NCC(C)C)noc1-2	25%	-10%	-8%	-5%	13	1%
COC(=O)c1ccccc1NC(=O)c1ccc2c(c1)CCN2S(C)(=O)=O	.	-5%	.	-7%	.	.
CC(=O)c1cccc(Nc2nc(-c3sc(N)nc3C)cs2)c1	1%	?	21µM*	?	?	0%
O=C(O)CCCCCn1c(SCC(=O)Nc2ccc(F)cc2)nc2ccsc2c1=O	2%	-3%	-2%	19%	-5	0%
COC(=O)c1ccc(-n2cncn2)c([N+](=O)[O-])c1	3%	11%	27µM*	9%	-15	-2%
Cn1nnnc1SCC1=C(C(=O)O)N2C(=O)C(NC(=O)C(O)c3ccccc3)C2SC1 (stereo unspecified)	.	10%	.	50µM*	.	.
CCOCCCn1c(SCc2nc3sc(C(=O)O)c(C)c3c(=O)[nH]2)nnc1-c1ccc(Cl)cc1	-22%	-5%	-1%	-3%	?	-4%
CC(C)CNc1ncnc2oc(-c3ccco3)c(-c3ccco3)c12	.	.	.	-29%	.	.
CCc1cccc(-n2nnc(-c3nc(-c4cccs4)no3)c2N)c1	.	0%	.	3%	.	.
Cc1ccc(C)c(OCCn2cc(/C=C(\C#N)C(=O)NCC3CCCO3)c3ccccc32)c1 (stereo unspecified)	-9%	-5%	30µM*	-18%	9	?
CCN(CC)c1ccc(S(=O)(=O)Nc2cc(Cl)ccc2Cl)cc1NC(=S)NC(=O)C1CCCC1	-4%	-14%	9.5µM*	-24%	-21	2%
O=[N+]([O-])c1cc([N+](=O)[O-])c2cc3ccccc3nc2c1	-14%	-4%	0.42µM*	?	-25	0%
CS(=O)(=O)c1ccc2c(c1)sc1nc(=O)c(/C=C3/C=CC(=O)C(O)=C3)c(N)n12	?	?	68%	19%	-80*	?
O=C(CS(=O)(=O)c1cccc2nsnc12)NCc1ccccc1	.	1%	.	0%	.	.
SMILES	Rango dissoc inh	GCN5L2 inh	PLK1 PBD inh	VDR inhibitor	PI5P4K alpha inh	Rango complex inh
COC(=O)CC1C(=O)NCCN1C(=O)c1sc2ccccc2c1Cl (stereo unspecified)	12%	-14%	-4%	-2%	-2	-1%
N#Cc1c(-c2ccccc2)cc(-c2ccccc2)nc1SCC(=O)Nc1ccc(Cl)cc1	.	1%	.	-14%	.	.
O=C(Nc1ccc2nc(SCC(=O)N3CCCC3)sc2c1)c1ccccc1F	.	-18%	.	0%	.	.
COc1ccccc1N1C(=O)CC(Sc2nc(C)cc(C)n2)C1=O (stereo unspecified)	12%	0%	-7%	7%	.	5%
COc1ccccc1CNC(=O)C12CC3CC(CC(C3)C1)C2	1%	3%	27µM*	-19%	-7	-1%
COc1ccc(OC)c2cc3ccccc3cc12	-3%	.	2.7µM*	?	-60*	12%
CC(C)(C)n1cnc2cc(NCc3ccc(Br)cc3)ccc21	17%	-18%	21µM*	?	-9	0%
CC(C)(C)c1cc(O)c(C(C)(C)C)cc1O	.	1%	.	28µM*	.	.
CCOc1cc(N2CCOCC2)c(OCC)cc1NC(=O)c1cccc(N(C)C)c1	-7%	-6%	4%	11%	8	-4%
COc1ccccc1NC(=O)C1=C(C)Nc2nc3ccccc3n2C1c1ccccc1Cl (stereo unspecified)	.	-5%	.	-2%	.	.
Nc1n[nH]c(=S)n1/N=C1/C(=O)Nc2ccccc21	-2%	7.1µM*	27µM*	?	-89*	-1%
O=C(CNC(=O)c1ccco1)N=Nc1c(O)n(CCc2ccccc2)c2ccccc12	0%	-6%	-2%	-3%	1	4%
COc1ccc2c(c1OC)C(=O)OC2c1ccc(O)cc1 (stereo unspecified)	.	.	.	-5%	.	.
CCN1CCN(c2cc(C)c3cc(NC(=O)/C=C/c4ccc(OCCC(C)C)cc4)ccc3n2)CC1	.	-7%	.	5%	.	.
CCCCC1(C)OC(=O)C(=Cc2ccc(SC)cc2)C(=O)O1 (stereo unspecified)	-4%	-9%	2.4µM*	10%	10	-2%
COc1cc(/C=C2\C(=N)N3N=C(S(C)(=O)=O)SC3=NC2=O)cc(OC)c1OCCOc1ccccc1C	2%	-25%	30µM*	?	?	1%
CCC(CC)c1nnc(NC(=O)c2ccc3c(c2)OCO3)s1	-20%	-14%	27µM*	79µM*	-3	-1%
Nc1ccc2nc(-c3ccc(O)cc3)sc2c1	.	?	.	-4%	.	.
COc1ccc(C(=O)NCCC(=O)N2CCC3(CC2)NCCc2[nH]cnc23)cc1	?	-2%	27µM*	?	-7	?
CN(C)C(=S)c1ccc(N(C)C)cc1	-4%	-5%	27µM*	?	-7	-3%
CCN(c1ccccc1)S(=O)(=O)c1ccc(NC(=O)c2cc(=O)c3ccc(C)c(C)c3o2)cc1	.	-5%	.	-4%	.	.
CCN(CC)C(=O)c1sc2nc(Cc3ccccc3)[nH]c(=O)c2c1C	9%	-2%	30µM*	?	-29	1%
